# High-throughput results: PubChem BioAssay, National Center for Advancing Translational Sciences (NCATS)
# N370S GC mod: N370S glucocerebrosidase modulation, Gaucher chaperone candidate; N370S GC spleen homogenate, 4MU-glucoside fluorescence; Potency, µM (series often up to 59.4 µM), for the others: at the top dose activity change, negative = inhibition, usual class: inhibitors; hit rate 0.092% among 330,000; P04062; AID 2101;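 also: potency is read from the fitted curve at half-maximal effect; 0% = full enzyme activity and -100% = no enzyme basal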
# Nrf2 activator: Nrf2 pathway activation; Potency, µM (titrated, usually from 46.1 µM), for inactives: top-dose activation, usual class: activators; AREc32 ARE-luciferase reporter (MCF7-derived line), luminescence, 24 h; AID 624171; hit rate 0.31% among 410,000; also: potency is read from the fitted curve at half-maximal effect; % of control where 0% means no effect; nearly all actives have a fitted effect of over 65% in size
#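 AREc32_Fluc, 1000 cells/well, OPTI-MEM + 5% FBS, o/n 37 deg C 5% CO2; 23 nL cpd by pin tool, 24 hr; Steady-Glo 30 min RT, luminescence.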
# BRCA1 expr act: activators of BRCA1 expression | AID 624202 | Potency, µM (series often up to 46.1 µM), inactives show at the highest dose activation, actives largely listed as activators | hit rate 1.1% among 380,000 | MCF7-BRCA1-FFLuc reporter, luminescence, 48 h; response scale: scaled: vehicle 0%, 10 µM genistein 100%; also: potency is read from the fitted curve at half-maximal effect; nearly all actives have a fitted effect of over 80% in size
#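 Quantitative HTS in MCF7 cells stably reporting BRCA1 expression via firefly luciferase. Compound treatment lasts 48 h at 37 °C in phenol-red free MEM. Activation is expressed relative to genistein at 10 microM and DMSO.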
# IL-2 act: IL-2 activation | IL-2 activation reporter assay, cell-based qHTS; stimulated with anti-CD3/CD4/CD28 beads; in transgenic mouse T cells | activation, % (series mostly up to about 46 µM) | hit rate 0.065% among 360,000; in the data active = activation above about 50%; inconclusive = mostly about 30% to 49%; also: 0% is about no effect
#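 First, unstimulated transgenic mouse T cells were exposed to compound for 60 min. Next, anti-CD3/anti-CD4-coated beads with anti-CD28 were added. Finally, after 18 h at 37 degrees C, EGFP and DsRed were imaged.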
# BCR signal inh: blocks chronic active B-cell receptor signaling | ABC-DLBCL IkBa-CBG/CBR reporter, luminescence ratio, 4 h | Potency, µM (top dose mostly 46.1 µM), for inactives: at the top dose activity change, negative = inhibition, actives largely listed as inhibitors | hit rate 0.05% among 340,000; active = well fitted inhibition curve with a large enough effect in the signal ratio, with a control signal flat, not every such curve was filed as active; inconclusive = small, poorly fitted or top-dose-only effect, or effect the other way, or a change in a side signal; the % refers to the signal ratio;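 also: potency is read from the fitted curve at half-maximal effect; plate controls were basal doxycycline-induced cells for no effect and cells given 10 µM MG132 for full effect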
#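 Concentration-response series (up to 46 uM) were applied to TMD8 dual-reporter cells for 4 h at 37C with doxycycline. Green/red ratio, after filter-overlap correction, defined %Activity; red signal alone was normalised to basal cells and zero luminescence.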
# Integrin act MD: activators of alpha7 integrin expression for muscular dystrophy; hit rate 0.064% among 350,000; Potency, µM (doses to about 38.3 µM), for the others: top-dose activation, actives largely listed as activators; alpha7betagal myoblasts, beta-gal FDG fluorescence, 48 h;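 also: potency is read from the fitted curve at half-maximal effect; 100% = response of the positive control SU9516; nearly all actives have a fitted effect of over 60% in size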
#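 Alpha7betagal+/- myoblasts (passage 13) were plated 16-24 hr, then exposed to compounds (1:260 dilution of DMSO stock) for 48 hours at 37C. After MPER lysis, β-galactosidase reporter activity was read as FDG fluorescence (ex 480/em 540) after 30 minutes.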
# * marks the source's active call; other numbers are inactive results; u = inconclusive; x = no result shown; [ ] = another dose, or the depositor's remark. Hits are enriched below; roughly 1.4% of the tested compounds scored in any of these assays. Unless noted, calls follow the shape of the dose curve; as a rule, active = well fitted curve in the direction sought with a large enough effect; inconclusive = small, poorly fitted or top-dose-only effect, or another doubt; inactive = no such curve, though single readings can be large; an effect the other way counts as inactive or inconclusive.
SMILES,N370S GC mod,Nrf2 activator,BRCA1 expr act,IL-2 act,BCR signal inh,Integrin act MD
CCOc1ccc(Nc2cc(C)c3ccccc3n2)cc1,0%,0%,10µM*,-3,u,-14%
N#Cc1cccc(-c2csc(C(O)c3ccc(F)cc3)n2)c1 (centres undefined),x,1%[9.22 µM],7.9µM*,2,x,x
O=C(CSc1nccc(-c2cccs2)n1)Nc1ccc(Cl)cc1,7%,u,-18%,-1,u,-35%
CC1CC1c1ccc(/C=C(\C#N)C(=O)Nc2ccc(Cl)cc2)o1 (centres undefined),-10%,6.3µM*,44%,-5,u,-2%
CC(=O)Nc1ccc(SCC(c2ccccc2)N2CCN(C)CCC2=O)cc1 (centres undefined),-6%,x,x,x,x,x
Cc1ccc(O)c(NC(=O)CCC2CCCCC2)c1,5%,4%,4µM*,1,-7%,10%
CCCCCN1C(C(=O)c2ccccc2)=C(NC(=O)c2ccccc2Cl)c2ccccc2S1(=O)=O,x,0%,x,x,x,x
CN(C)C1(CN=Cc2cc(Cl)cc([N+](=O)[O-])c2O)CCCCC1,4%,5%,-37%,-1,0%,8.9µM*
Nc1nonc1N/N=C/c1c(O)ccc2ccccc12,-4%,7.9µM*,-43%,1,8%,-9%
CCOCCCNc1nc2ccccc2[nH]1,-1%,0%,31%,1,20%,10%
CCOc1ccc(-c2nnc(N)s2)cc1,-8%,0%,u,-1,2%,3%
O=C1CC(c2ccc3c(c2)OCCO3)Oc2ccccc21 (centres undefined),0%,3%,11µM*,0,u,14%
O=C(CCNc1ccc(Cl)c(C(F)(F)F)c1)c1ccco1,3%,u,-18%,-1,0%,-44%
CC(=O)Nc1cc(O)c2nonc2c1O,x,x,-61%,x,x,x
CCC(C(=O)Nc1cccnc1)n1c(=O)[nH]c2ccccc2c1=O (centres undefined),27%,-1%,9%,0,5%,-9%
CCCNC(=O)C1(C)CCCN(Cc2ccc(-c3ccccn3)cc2)C1 (centres undefined),x,2%,7%,0,x,x
COc1cc(O)c2c(=O)c(-c3ccc(O[C@@H]4O[C@H](CO)[C@@H](O)[C@H](O)[C@H]4O)cc3)coc2c1,-9%,5%,2µM*,9,-7%,-1%
CCOC(=O)CN1C(=O)CCSc2ccc(Cl)cc21,7%,0%,10%,-2,u,u
C#CCOCCOCCOCCNc1nc(N2CCN(C(=O)CCCCCCCCCCNC(=O)[C@H]([C@@H](C)CC)n3cc(CCCCN=C(N)N)nn3)CC2)nc(N2CCN(C(=O)CCCCCCCCCCNC(=O)[C@H](CCCN=C(N)N)n3cc(C[C@@H](C)CC)nn3)CC2)n1,8.9µM*,x,x,x,1%,x
Cc1noc(C)c1-c1cc(N(C)C)ncn1,-8%,x,x,x,x,x
COc1ccc(C)cc1-n1nnc(S(=O)(=O)c2ccc(C)cc2)c1C,x,0%,x,x,x,x
CSc1nnc(N2C(=O)C(O)=C(C(=O)c3ccco3)C2c2ccccc2)s1 (centres undefined),-15%,26%,3%,0,12%,-29%
CC(=O)c1ccc(NC(=O)C2(c3ccccc3)CC2(Cl)Cl)cc1 (centres undefined),3%,4%,10µM*,0,4%,6%
CCC(C(=O)Nc1ccon1)c1ccccc1 (centres undefined),-1%,-2%,5%,-1,0%,25%
Clc1ccc(-c2csc(-c3cccnc3)n2)s1,9%,u,-16%,1,u,0%
SMILES,N370S GC mod,Nrf2 activator,BRCA1 expr act,IL-2 act,BCR signal inh,Integrin act MD
O=C(Nc1ccc2c(c1)OCCO2)c1ccc(Cl)c(Cl)c1,3%,5%,13µM*,-4,u,0%
C=CCn1c(COc2ccc(Cl)cc2)nnc1SCc1ccc(C#N)cc1,6%,0%,-40%,-2,u,11µM*
CCC(=O)NCCc1nc2cc(NC(=O)c3cccc([N+](=O)[O-])c3)ccc2n1C,0%,4%,3.2µM*,-2,u,u
O=C(COCc1cc(-c2ccc(F)cc2)on1)Nc1cc(Cl)ccc1O,x,6.3µM*,x,x,x,x
CC(=O)Nc1ccc2nc(-c3cccs3)[nH]c2c1,3%,10%,6.3µM*,0,u,6%
O=C(CSc1nnc(-c2cccnc2)o1)Nc1cccc(F)c1,-3%,4%,10µM*,-1,6%,11%
COc1ccc(-c2ccnc3nc(-n4cccc4)nn23)cc1,12%,1%,20%,-2,u,19%
CC1(C(=O)NS(=O)(=O)c2ccccc2Cl)CCN1C(=O)CC1CC1 (centres undefined),x,-1%,7%,-1,x,x
Cc1ccc(C(=O)N/C(=C\c2ccccc2)C(=O)OCc2ccccc2)cc1,u,3%,7.9µM*,-1,u,-37%
CC(=NNc1nc2ccccc2s1)c1ncccn1,x,11µM*,-59%,6,x,-54%
CC(=O)c1cccc(OCc2cc(C(=O)N3C[C@H]4CC[C@H]3C4)no2)c1,5%,4%,u,-4,4%,0%
COC(=O)c1ccc(C(NC(=O)OCc2ccccc2)/C(=C/[C@@H](C)C(=O)N(C)C)c2cccnc2)cc1 (some centres undefined),-8%,x,x,x,x,x
O=C(Nc1cc2c(oc1=O)CCCC2=O)c1cccc(Cl)c1,4%,11µM*,-23%,-2,-1%,11%
Cc1ccc(NC(=O)Nc2ccc3c(c2)OCO3)cc1F,0%,5%,0.89µM*,1,u,31%
Cc1cc(N2CCCCC2)nc(SCC(=O)c2ccccc2)n1,17%,5%,10µM*,-2,u,6%
CCOCC(=O)Nc1nc2ccccc2s1,-5%,7%,7.9µM*,4,u,-26%
CC1=NN(c2ccccc2)C(=O)/C1=C/C=C/c1ccccc1,-9%,11µM*,-48%,0,u,-38%
CCOc1cccc(-c2cnc3cccnn23)c1,x,0%,8.9µM*,-1,x,x
CCOC(=O)c1sc(NC(=O)c2nc3ncccn3n2)c(C(=O)OC(C)C)c1C,x,-1%,x,x,6%,x
CC1CCCC(NC(=O)Cn2c(Cl)nc3c2c(=O)n(C)c(=O)n3C)C1C (centres undefined),x,-1%,-43%,3,2%,u
C/C(=N\NC(=O)c1cccs1)c1c(O)cc(C)oc1=O,u,3%,3.5µM*,-4,u,28%
N#CC1=C(N)Oc2c(ccc3ccccc23)C1c1cccs1 (centres undefined),10%,2.8µM*,-37%,-2,7%,-23%
C[C@@H](CO)[C@H](/C=C/c1ccccc1)CCO[Si](c1ccccc1)(c1ccccc1)C(C)(C)C,-2%,x,x,x,x,x
CNc1sc(C(=O)c2cccs2)c(N)c1-c1nc2ccccc2s1,6%[2.35 µM],u,36%,2,u,6%
O=S(=O)(NCC(c1ccco1)N1CCOCC1)c1ccc(Cl)cc1 (centres undefined),2%,-1%,-5%,1,-2%,14µM*
Cn1c2ccccc2c2nnc(SCCOc3ccccc3)nc21,x,x,38%,x,x,x
